Assay outcomes deposited in PubChem by National Center for Advancing Translational Sciences (NCATS).
HP1b chromo inh: inhibitors of HP1-beta chromodomain binding to methylated histone tails; hit rate 0.56% among 390,000; AlphaScreen HP1-beta / biotin-H3K9me3 peptide binding; Potency, µM (top dose mostly 114 µM), for the others: at the highest dose activity change, negative = inhibition, usual class: inhibitors; further: potency means the concentration at half of the fitted maximal effect; nearly all actives have a fitted effect of over 70% in size
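HP1-beta protein (50 nM final) preincubated 30 min at room temperature with biotinylated H3(1-18)K9me3 peptide (50 nM) in PBS pH 7.4, 0.01% Tween-20, then compound added for 30 min. AlphaScreen streptavidin donor/nickel chelate acceptor beads (10 ug/mL final), 30 min dark, luminescence read.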
BAZ2B inh: inhibitors of human BAZ2B bromodomain | hit rate 4.4% among 360,000 | Potency, µM (series often up to 114 µM), for inactives: at the highest dose activity change, negative = inhibition, hits mostly inhibitors | AlphaScreen BAZ2B-H3K14Ac peptide displacement | Q9UIF8 | AID 504333; further: potency means the concentration at half of the fitted maximal effect; on the % scale 0 is the no-effect control and ±100 the full control effect; nearly all actives have a fitted effect of over 60% in size
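Compounds, titrated to a top concentration of 110 uM, were incubated 30 min at room temperature with preformed BAZ2B/acetyl-K14 H3 peptide complex (50 nM each). Proximity signal was measured by AlphaScreen after 20 min with beads.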
JMJD2A Tudor: JMJD2A Tudor domain (human) inhibition | AlphaScreen JMJD2A-Tudor / H3K4me3 peptide binding | O75164 | Potency, µM (series often up to 114 µM), inactives show top-dose activity change, negative = inhibition, most hits filed as inhibitors | hit rate 4.4% among 390,000; further: potency means the concentration at half of the fitted maximal effect; on the % scale 0 is the no-effect control and ±100 the full control effect; nearly all actives have a fitted effect of over 50% in size
Target sequence (O75164 whole entry, looked up, the tested form may be a part): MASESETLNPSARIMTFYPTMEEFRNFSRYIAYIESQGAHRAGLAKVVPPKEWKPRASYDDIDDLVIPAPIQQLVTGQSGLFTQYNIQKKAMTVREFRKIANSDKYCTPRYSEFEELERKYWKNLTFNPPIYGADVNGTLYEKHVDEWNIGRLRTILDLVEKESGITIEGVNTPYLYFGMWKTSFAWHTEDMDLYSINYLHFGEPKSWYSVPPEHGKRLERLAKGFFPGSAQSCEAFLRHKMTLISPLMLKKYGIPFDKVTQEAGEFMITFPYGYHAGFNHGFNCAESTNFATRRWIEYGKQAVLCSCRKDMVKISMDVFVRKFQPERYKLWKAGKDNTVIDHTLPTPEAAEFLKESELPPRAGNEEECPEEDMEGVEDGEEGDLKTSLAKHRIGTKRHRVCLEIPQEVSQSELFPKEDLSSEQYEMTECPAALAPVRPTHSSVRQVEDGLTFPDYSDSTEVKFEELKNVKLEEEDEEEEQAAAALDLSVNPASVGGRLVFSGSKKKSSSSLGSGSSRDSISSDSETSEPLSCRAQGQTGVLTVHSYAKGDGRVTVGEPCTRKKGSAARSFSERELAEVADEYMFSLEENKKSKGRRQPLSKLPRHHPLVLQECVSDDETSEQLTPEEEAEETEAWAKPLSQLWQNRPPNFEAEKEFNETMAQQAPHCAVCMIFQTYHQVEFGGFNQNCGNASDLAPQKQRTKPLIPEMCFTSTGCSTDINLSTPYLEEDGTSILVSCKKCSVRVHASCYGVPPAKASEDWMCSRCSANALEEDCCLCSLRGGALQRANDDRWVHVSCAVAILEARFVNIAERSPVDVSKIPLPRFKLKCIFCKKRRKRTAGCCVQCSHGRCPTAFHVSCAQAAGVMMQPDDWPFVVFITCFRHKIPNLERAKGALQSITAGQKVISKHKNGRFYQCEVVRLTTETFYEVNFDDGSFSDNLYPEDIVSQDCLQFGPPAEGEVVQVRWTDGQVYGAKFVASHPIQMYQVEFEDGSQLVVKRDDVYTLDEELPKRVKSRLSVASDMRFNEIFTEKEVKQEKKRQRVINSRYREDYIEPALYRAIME
L3MBTL1 block: inhibitors of human L3MBTL1; Q9Y468; hit rate 0.66% among 230,000; AID 485360; AlphaScreen L3MBTL1–H3K9me1 peptide binding; Potency, µM (titrated, usually from 57.1 µM), without a hit: at the top dose activity, negative = inhibition, most hits filed as inhibitors; further: potency means the concentration at half of the fitted maximal effect; on the % scale 0 is the no-effect control and ±100 the full control effect; nearly all actives have a fitted effect of over 60% in size
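AlphaScreen proximity signal between nickel-chelate acceptor and streptavidin donor beads (final 10 ug/mL) reports binding of 50 nM L3MBTL1 to 75 nM biotin-H3 K9me1 peptide; complex incubated with compounds 30 min at room temperature; cefsulodin titration as control.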
PI5P4K alpha inh: PI5P4K alpha (human) kinase inhibition. P48426. PI5P4Kalpha enzyme, ADP-Glo luminescence, 60 min; active compounds read low. max response, %. hit rate 1.2% among 330,000; active means max response of -50% or lower; inconclusive means between -30% and -50%; inactive means -30% or higher; further: value at the top dose of about 77 µM; on the % scale 0 is the no-effect control and ±100 the full control effect
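ADP-Glo luminescence end-point read after a 60 min room-temperature kinase reaction of PI5P4Kalpha plus substrate, initiated with ATP at 5 microM final. Buffer: 0.038 M HEPES pH 7.4, EGTA, 0.1% CHAPS, 5% DMSO.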
JMJD2E inh: blocks human JMJD2E demethylase activity; AID 2147; JMJD2E catalytic domain, FDH-coupled NADH fluorescence (FDH is formaldehyde dehydrogenase); Potency, µM (doses to about 57.1 µM), without a hit: top-dose activity change, negative = inhibition, usual class: inhibitors; hit rate 1.6% among 230,000; B2RXH2; active means well fitted inhibition curve with a large enough effect, not every such curve was filed as active; inconclusive means small, poorly fitted or top-dose-only effect, or another doubt; inactive means no such curve, though single readings can be large or run the other way;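 further: potency means the concentration at half of the fitted maximal effect; 0% = wells with enzyme and -100% = buffer wells without enzyme; nearly all actives have a fitted effect of over 50% in size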
Numbers without * were called inactive; [ ] = remark or other dose. Most compounds without a hit are left out; they make up all but 5.7% or so of the library. Unless noted, the call rests on the fitted dose curve; in most records, active means well fitted inhibition curve with a large enough effect; inconclusive means small, poorly fitted or top-dose-only effect; inactive means no such curve, though single readings can be large or run the other way.

`O=C(NC(=S)NNC(=O)c1ccccc1O)c1ccccc1` gave HP1b chromo inh 6%, BAZ2B inh inconclusive, JMJD2A Tudor 32µM* and PI5P4K alpha inh -3.
For CCC1Nc2ncnc(N3CCOCC3)c2N(Cc2ccc(OC)cc2)C1=O (stereo unspecified) the results were HP1b chromo inh 29%, JMJD2A Tudor 56µM*, L3MBTL1 block 7% and PI5P4K alpha inh -6.
`Cc1ccc(N2CCOCC2)c2c1C(=O)c1ccccc1C2=O` gave HP1b chromo inh 13µM*, BAZ2B inh 14µM*, JMJD2A Tudor 32µM*, L3MBTL1 block 14µM*, PI5P4K alpha inh 1 and JMJD2E inh -8%.
Screening C1=CC2CC1CC2CN1CCN(Cc2ccccc2)CC1 (stereo unspecified) returned HP1b chromo inh inconclusive, BAZ2B inh 23%, JMJD2A Tudor 1.1µM*, PI5P4K alpha inh 0 and JMJD2E inh inconclusive.
O=C(NCc1ccc(Cl)cc1)N1CCc2ccccc2C1 was read as HP1b chromo inh 32%, BAZ2B inh 5%, JMJD2A Tudor 1% and PI5P4K alpha inh 1.
For O=C(Cc1cccs1)NC(Cc1c[nH]c2ccccc12)C(=O)O (stereo unspecified) the results were HP1b chromo inh 2%, BAZ2B inh -18%, JMJD2A Tudor 22µM* and PI5P4K alpha inh -2.
`COc1ccc2c(c1)nc(SCC(=O)c1ccc(Br)s1)n2C` gave HP1b chromo inh -11%, BAZ2B inh inconclusive, JMJD2A Tudor 56µM*, L3MBTL1 block -9% and JMJD2E inh -5%.
For Cc1ccccc1C(=O)c1cccn1CC(=O)NCCN1CCN(c2cccc(C)c2C)CC1 the results were HP1b chromo inh inconclusive, BAZ2B inh inconclusive, JMJD2A Tudor 50µM*, PI5P4K alpha inh -1 and JMJD2E inh 2%.
`Cc1cc(-c2n[nH]c(=S)n2-c2ccc(F)cc2)nn1C` gave HP1b chromo inh 25%, BAZ2B inh -6%, JMJD2A Tudor 25µM*, L3MBTL1 block -13%, PI5P4K alpha inh -3 and JMJD2E inh -7%.
For CCC(Sc1ncnc2sc3c(c12)CCCC3)C(=O)OCC(C)C (stereo unspecified) the results were HP1b chromo inh 188%, BAZ2B inh 205% and JMJD2A Tudor 143%.
CCNc1cc(N2CCN(C3CCCCC3)CC2)c2noc3c2c1C(=O)c1ccccc1-3 was read as HP1b chromo inh inconclusive, BAZ2B inh 35µM* and JMJD2A Tudor 50µM*.
For CCS(=O)(=O)N1CCN(CC2CC3C=CC2C3)CC1 (stereo unspecified) the results were HP1b chromo inh inconclusive, BAZ2B inh 50µM*, JMJD2A Tudor 1.3µM* and JMJD2E inh -29%.
Cc1ccc(NC(=O)CSc2nnc(NC(=O)CN3CCOCC3)s2)cc1 was read as HP1b chromo inh 19%, BAZ2B inh -37%, JMJD2A Tudor inconclusive, L3MBTL1 block -12%, PI5P4K alpha inh -2 and JMJD2E inh -3%.
For O=c1oc2cc([N+](=O)[O-])ccc2nc1/C=C(\O)c1cccc(Br)c1 the results were HP1b chromo inh 14%, BAZ2B inh inconclusive, JMJD2A Tudor inconclusive, PI5P4K alpha inh 1 and JMJD2E inh inconclusive.
For CCOc1ccc2c(c1)c(=O)c(C(=O)c1ccccc1)cn2Cc1ccccc1F the results were HP1b chromo inh 28%, BAZ2B inh -2% and JMJD2A Tudor -14%.
CC(=O)Oc1ccc(/C=C/C(=O)CC2OC(Oc3cc(OC(C)=O)c4c(c3)O[C@@H](c3ccc(OC(C)=O)cc3)CC4=O)C(OC(C)=O)C(OC(C)=O)C2OC(C)=O)cc1 (stereo partly specified) was read as JMJD2E inh 2%.
For Oc1ccc(-c2cnc3ccccc3n2)cc1 the results were HP1b chromo inh 25%, JMJD2A Tudor 1% and PI5P4K alpha inh -17.
NC1=C(O)C(=O)C(c2ccccc2)O1 (stereo unspecified) was read as HP1b chromo inh 0%, BAZ2B inh 21%, JMJD2A Tudor 4%, L3MBTL1 block -15%, PI5P4K alpha inh -2 and JMJD2E inh 16µM*.
`COc1cccc(C2CC(c3ccc(Br)cc3)=NN2C(=O)c2ccncc2)c1OC` (stereo unspecified) gave HP1b chromo inh -3%, BAZ2B inh 32µM*, JMJD2A Tudor inconclusive, PI5P4K alpha inh -4 and JMJD2E inh inconclusive.
`Cc1ccccc1-c1nn[nH]n1` gave HP1b chromo inh 26%, BAZ2B inh 2%, JMJD2A Tudor -23% and JMJD2E inh 6%.
For CCCN1C(=O)/C(=C/c2ccccc2OCc2ccc(C(=O)O)cc2)NC1=S the results were HP1b chromo inh -25%, BAZ2B inh -29%, JMJD2A Tudor -28%, PI5P4K alpha inh -1 and JMJD2E inh 9%.
COc1ccc(Cn2c(SCc3ccc(C(=O)NCc4ccccc4F)cc3)nc3cccnc32)cc1 was read as HP1b chromo inh 38%, BAZ2B inh 0% and JMJD2A Tudor -15%.
`CCC1CN(C(=O)N2CCC(C(=O)NCCCc3ccccc3)CC2)c2ccccc2O1` (stereo unspecified) gave HP1b chromo inh 14%, BAZ2B inh inconclusive and JMJD2A Tudor inconclusive.
Screening S=c1[nH]ccn1-c1cccc(Cl)c1 returned HP1b chromo inh -20%, BAZ2B inh -1%, JMJD2A Tudor 7.9µM*, L3MBTL1 block 7%, PI5P4K alpha inh 1 and JMJD2E inh -4%.
Screening CCOc1ccc(NC(=O)CSc2nc3c([nH]c4ccccc43)c(=O)n2-c2cc(C)cc(C)c2)cc1 returned HP1b chromo inh 27%[57 µM], BAZ2B inh -1% and JMJD2A Tudor 13%.
Cc1nc(NC(=S)NC(=O)c2cncc(Br)c2)ccc1Br was read as HP1b chromo inh 6%, BAZ2B inh -28%, JMJD2A Tudor 18µM*, L3MBTL1 block 17%, PI5P4K alpha inh -20 and JMJD2E inh inconclusive.
Cc1nc2ccccc2oc1=O was read as JMJD2E inh 5%.
For CC1=NOC(=O)/C1=C\c1ccc(-c2ccc(Br)cc2)o1 the results were HP1b chromo inh -23%, BAZ2B inh 11µM*, JMJD2A Tudor inconclusive, PI5P4K alpha inh inconclusive and JMJD2E inh inconclusive.
